Laboratory results: ChEMBL document CHEMBL1961873, “Compounds: GSK PKIS; Assays: Nanosyn kinase panel” (2012)

Legend:
[1] = system: Epidermal growth factor receptor (Homo sapiens), P00533 [T790M]; conditions: at 1 µM
[2] = system: Epidermal growth factor receptor (Homo sapiens), P00533 [L858R,T790M]; conditions: at 0.1 µM
[3] = system: Epidermal growth factor receptor (Homo sapiens), P00533 [L858R,T790M]; conditions: at 1 µM
[4] = biological target: Ephrin type-A receptor 2 (Homo sapiens) (UniProt P29317); conditions: at 0.1 µM
[5] = biological target: Ephrin type-A receptor 2 (Homo sapiens) (UniProt P29317); conditions: at 1 µM
[6] = biological target: T1, Ephrin type-A receptor 3 (Homo sapiens) (UniProt P29320); conditions: at 0.1 µM
T1 sequence (whole entry): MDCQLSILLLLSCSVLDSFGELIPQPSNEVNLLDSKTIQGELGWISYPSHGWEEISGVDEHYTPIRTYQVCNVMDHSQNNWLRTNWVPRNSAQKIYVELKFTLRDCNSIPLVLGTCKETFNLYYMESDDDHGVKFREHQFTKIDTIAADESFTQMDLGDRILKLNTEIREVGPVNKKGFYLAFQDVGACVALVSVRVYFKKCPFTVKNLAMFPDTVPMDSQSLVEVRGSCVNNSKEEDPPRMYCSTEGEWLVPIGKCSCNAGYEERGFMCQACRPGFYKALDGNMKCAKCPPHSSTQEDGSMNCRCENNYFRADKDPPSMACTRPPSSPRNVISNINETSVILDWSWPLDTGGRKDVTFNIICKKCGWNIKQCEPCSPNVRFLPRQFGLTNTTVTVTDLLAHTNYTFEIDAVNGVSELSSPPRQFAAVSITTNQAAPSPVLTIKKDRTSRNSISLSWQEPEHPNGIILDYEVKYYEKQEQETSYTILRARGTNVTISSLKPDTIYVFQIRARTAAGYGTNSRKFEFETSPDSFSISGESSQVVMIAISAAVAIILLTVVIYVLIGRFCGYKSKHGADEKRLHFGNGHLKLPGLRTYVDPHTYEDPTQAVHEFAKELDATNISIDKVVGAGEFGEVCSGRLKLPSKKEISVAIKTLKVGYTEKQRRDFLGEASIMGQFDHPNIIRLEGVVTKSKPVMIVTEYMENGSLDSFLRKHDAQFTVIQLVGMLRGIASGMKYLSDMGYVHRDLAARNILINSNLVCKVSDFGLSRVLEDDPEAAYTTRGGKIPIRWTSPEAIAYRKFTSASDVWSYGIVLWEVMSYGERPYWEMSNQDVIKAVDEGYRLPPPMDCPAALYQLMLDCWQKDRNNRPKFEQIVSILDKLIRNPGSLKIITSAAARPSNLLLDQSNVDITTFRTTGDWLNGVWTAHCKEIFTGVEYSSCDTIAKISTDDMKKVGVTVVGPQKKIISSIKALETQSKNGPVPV

[7] = biological target: T1, Ephrin type-A receptor 3 (Homo sapiens); conditions: at 1 µM
[8] = biological target: Ephrin type-A receptor 4 (Homo sapiens) (UniProt P54764); conditions: at 0.1 µM
[9] = biological target: Ephrin type-A receptor 4 (Homo sapiens) (UniProt P54764); conditions: at 1 µM
[10] = biological target: T2, Ephrin type-B receptor 2 (Homo sapiens) (UniProt P29323); conditions: at 0.1 µM;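 also: reported as mean inhibition of EPHB2, from the GSK PKIS dataset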
T2 sequence (whole entry): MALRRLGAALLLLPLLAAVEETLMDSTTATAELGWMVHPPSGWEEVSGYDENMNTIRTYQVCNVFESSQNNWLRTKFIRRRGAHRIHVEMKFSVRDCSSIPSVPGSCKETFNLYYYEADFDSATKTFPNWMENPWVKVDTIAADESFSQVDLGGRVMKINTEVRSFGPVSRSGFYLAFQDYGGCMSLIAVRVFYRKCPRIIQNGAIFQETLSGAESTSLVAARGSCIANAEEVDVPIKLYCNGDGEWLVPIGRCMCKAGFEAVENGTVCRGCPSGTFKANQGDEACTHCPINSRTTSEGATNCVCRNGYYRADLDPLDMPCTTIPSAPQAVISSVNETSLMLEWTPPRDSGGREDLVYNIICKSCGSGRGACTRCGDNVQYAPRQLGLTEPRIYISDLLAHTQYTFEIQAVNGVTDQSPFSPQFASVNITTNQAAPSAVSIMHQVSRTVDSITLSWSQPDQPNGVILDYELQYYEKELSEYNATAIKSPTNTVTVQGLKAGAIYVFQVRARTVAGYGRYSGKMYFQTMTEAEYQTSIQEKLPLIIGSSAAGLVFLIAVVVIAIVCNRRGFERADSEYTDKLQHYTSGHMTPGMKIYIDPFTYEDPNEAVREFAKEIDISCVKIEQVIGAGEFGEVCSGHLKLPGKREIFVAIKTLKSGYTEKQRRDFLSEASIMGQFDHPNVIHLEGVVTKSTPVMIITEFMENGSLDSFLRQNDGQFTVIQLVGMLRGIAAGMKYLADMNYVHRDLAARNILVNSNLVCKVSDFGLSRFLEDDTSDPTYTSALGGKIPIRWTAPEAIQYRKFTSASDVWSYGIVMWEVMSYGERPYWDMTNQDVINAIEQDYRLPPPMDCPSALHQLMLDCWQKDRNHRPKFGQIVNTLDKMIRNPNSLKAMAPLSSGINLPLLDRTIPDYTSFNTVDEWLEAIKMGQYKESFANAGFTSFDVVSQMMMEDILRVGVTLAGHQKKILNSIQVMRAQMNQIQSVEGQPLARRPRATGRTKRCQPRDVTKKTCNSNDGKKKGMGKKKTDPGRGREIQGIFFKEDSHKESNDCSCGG

Ephrin type-A receptor 2 (Homo sapiens), sequence (P29317 whole entry): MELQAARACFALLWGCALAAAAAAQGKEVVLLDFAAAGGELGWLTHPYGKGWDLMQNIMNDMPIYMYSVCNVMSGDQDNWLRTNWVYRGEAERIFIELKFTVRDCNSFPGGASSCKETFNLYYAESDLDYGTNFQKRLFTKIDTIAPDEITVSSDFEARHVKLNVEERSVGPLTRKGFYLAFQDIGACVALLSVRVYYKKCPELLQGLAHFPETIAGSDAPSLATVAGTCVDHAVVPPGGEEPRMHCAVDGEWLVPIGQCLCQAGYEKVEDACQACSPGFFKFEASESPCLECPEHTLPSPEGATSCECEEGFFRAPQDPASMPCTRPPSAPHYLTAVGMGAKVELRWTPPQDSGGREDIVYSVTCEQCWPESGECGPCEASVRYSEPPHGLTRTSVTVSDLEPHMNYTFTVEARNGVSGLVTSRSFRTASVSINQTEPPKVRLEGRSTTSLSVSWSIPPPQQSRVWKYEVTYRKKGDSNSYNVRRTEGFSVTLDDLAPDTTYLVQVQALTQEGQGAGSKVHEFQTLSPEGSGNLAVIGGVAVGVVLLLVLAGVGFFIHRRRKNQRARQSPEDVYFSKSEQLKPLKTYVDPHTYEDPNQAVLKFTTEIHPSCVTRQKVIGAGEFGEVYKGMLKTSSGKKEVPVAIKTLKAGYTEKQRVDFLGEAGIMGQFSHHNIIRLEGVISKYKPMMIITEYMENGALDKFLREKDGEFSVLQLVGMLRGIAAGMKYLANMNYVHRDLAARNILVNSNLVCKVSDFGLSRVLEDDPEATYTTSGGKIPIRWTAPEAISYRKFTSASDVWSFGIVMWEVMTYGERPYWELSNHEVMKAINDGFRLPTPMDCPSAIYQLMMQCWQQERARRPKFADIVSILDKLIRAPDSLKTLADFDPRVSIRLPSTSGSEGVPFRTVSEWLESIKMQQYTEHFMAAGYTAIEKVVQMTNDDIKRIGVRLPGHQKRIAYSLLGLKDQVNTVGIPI
Epidermal growth factor receptor (Homo sapiens), P00533 [L858R,T790M], sequence (P00533 whole entry T790M/L858R, looked up): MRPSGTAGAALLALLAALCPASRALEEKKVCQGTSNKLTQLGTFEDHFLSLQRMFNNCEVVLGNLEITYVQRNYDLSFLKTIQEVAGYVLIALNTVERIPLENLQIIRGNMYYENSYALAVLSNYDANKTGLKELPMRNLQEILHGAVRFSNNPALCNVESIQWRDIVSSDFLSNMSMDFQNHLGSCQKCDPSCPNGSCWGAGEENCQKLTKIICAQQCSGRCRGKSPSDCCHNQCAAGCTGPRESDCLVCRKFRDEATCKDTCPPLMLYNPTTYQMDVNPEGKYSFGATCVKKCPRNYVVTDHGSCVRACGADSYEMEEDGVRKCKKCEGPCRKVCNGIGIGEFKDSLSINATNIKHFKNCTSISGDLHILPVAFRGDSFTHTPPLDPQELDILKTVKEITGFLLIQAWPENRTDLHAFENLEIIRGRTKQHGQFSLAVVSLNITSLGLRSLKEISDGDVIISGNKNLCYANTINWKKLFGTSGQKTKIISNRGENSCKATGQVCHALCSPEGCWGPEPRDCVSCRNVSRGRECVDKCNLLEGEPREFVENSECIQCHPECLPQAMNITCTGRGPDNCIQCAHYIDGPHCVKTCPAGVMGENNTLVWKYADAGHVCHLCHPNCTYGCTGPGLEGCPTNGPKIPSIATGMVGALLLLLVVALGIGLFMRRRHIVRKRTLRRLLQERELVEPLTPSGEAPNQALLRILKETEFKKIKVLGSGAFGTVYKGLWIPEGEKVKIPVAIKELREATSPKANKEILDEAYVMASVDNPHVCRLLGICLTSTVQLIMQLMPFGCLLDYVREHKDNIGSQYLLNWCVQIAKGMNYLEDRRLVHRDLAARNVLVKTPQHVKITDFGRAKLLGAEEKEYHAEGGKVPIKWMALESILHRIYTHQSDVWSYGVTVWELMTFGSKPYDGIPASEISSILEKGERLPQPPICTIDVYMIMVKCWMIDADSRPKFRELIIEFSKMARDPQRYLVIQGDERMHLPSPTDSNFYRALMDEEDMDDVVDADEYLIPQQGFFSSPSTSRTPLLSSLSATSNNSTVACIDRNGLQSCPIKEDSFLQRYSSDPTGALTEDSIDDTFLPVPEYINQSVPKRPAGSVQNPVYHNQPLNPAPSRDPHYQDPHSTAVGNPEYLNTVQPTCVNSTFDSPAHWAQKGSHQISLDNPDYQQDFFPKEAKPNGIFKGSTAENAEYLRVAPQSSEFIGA
Ephrin type-A receptor 4 (Homo sapiens), sequence (P54764 whole entry): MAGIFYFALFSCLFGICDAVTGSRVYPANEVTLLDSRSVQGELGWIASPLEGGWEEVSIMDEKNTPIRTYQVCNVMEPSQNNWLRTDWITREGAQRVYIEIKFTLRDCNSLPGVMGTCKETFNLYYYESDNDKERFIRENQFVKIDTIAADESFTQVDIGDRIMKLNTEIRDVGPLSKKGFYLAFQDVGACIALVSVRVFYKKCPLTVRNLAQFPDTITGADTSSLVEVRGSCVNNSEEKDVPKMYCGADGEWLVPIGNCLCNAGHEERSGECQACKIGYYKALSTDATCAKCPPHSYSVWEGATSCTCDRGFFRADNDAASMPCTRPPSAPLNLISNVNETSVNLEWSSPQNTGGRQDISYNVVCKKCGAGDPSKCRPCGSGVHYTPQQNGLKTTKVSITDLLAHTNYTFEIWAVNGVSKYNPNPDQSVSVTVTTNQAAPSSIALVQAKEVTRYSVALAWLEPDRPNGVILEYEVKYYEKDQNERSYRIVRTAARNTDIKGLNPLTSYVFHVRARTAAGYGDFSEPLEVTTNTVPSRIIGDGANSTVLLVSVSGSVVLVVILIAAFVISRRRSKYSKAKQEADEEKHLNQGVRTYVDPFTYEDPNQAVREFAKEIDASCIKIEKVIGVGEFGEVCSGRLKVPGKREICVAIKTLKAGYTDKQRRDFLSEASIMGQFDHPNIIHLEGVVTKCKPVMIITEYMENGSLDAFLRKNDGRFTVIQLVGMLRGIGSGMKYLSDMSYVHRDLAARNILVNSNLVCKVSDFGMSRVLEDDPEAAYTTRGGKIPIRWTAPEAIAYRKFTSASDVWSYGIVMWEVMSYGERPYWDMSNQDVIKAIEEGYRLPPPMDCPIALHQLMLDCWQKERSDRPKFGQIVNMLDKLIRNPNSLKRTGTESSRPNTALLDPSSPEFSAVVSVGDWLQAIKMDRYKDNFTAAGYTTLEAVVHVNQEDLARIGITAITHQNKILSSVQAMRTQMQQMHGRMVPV
Epidermal growth factor receptor (Homo sapiens), P00533 [T790M], sequence (P00533 whole entry T790M): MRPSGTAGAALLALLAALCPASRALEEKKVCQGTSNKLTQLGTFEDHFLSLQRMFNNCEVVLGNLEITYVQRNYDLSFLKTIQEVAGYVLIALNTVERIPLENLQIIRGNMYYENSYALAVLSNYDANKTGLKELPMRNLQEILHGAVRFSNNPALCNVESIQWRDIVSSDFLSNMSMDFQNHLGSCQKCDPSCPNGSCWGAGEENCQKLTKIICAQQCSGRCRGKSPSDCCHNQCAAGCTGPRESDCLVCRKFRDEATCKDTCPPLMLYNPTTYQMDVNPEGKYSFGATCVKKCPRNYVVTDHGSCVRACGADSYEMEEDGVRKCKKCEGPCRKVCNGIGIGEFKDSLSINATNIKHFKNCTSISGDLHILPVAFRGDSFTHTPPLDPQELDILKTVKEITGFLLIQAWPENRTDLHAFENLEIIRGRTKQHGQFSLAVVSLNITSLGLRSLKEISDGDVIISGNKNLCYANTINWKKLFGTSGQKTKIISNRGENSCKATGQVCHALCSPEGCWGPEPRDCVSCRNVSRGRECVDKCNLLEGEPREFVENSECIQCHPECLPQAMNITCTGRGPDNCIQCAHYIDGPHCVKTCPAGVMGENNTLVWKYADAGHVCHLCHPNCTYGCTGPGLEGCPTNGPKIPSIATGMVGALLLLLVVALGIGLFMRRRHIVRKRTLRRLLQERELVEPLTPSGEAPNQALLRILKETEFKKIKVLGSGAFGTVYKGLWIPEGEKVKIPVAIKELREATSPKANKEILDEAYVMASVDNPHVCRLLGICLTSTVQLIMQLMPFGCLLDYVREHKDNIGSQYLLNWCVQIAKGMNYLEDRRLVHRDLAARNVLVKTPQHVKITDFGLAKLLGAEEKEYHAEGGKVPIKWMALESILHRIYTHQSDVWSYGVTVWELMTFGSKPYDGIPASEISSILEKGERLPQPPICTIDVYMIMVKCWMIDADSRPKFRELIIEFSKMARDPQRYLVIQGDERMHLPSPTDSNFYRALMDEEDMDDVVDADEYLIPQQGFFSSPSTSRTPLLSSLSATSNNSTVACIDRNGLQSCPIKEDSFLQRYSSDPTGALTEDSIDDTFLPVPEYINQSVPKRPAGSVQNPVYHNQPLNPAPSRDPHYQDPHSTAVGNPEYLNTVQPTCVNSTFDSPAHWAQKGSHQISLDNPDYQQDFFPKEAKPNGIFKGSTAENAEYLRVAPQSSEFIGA

SMILES | inhibition [1] [%] | inhibition [2] [%] | inhibition [3] [%] | inhibition [4] [%] | inhibition [5] [%] | inhibition [6] [%] | inhibition [7] [%] | inhibition [8] [%] | inhibition [9] [%] | inhibition [10] [%]
COc1ccc(COc2ccc(Cc3cnc(N)nc3N)cc2OC)cc1 | -2.86 | 2.14 | -1.75 | 2.27 | 2.74 | -0.07 | 0.08 | 1.25 | -0.14 | 1.4
CS(=O)(=O)CCNCc1ccc(-c2ccc3ncnc(Nc4ccc(OCc5cccc(F)c5)c(C(F)(F)F)c4)c3c2)o1 | 3.43 | -0.63 | -1.62 | 0.17 | 1.21 | 3.24 | 1.95 | 8.08 | 6.97 | 4.21
CN(C)c1cc2c(Nc3ccc4nc(Cc5ccccc5)[nH]c4c3)ncnc2cn1 | 6.78 | 3.54 | 7 | 2.13 | 2.37 | 7.81 | 5.67 | 11.6 | 15.2 | 9.32
COc1ccccc1Nc1ncc(-c2ccccc2)o1 | 2.18 | 1.54 | 1.28 | 2.74 | 1.76 | 2.8 | 4.86 | 7.21 | 12.8 | 7.35
CCn1c(-c2nonc2N)nc2cnc(Oc3cccc(NC(=O)c4ccc(OCCN5CCOCC5)cc4)c3)cc21 | 2.18 | -0.63 | 3.24 | -2.53 | -2.47 | 3.26 | 4.85 | 7.53 | 7.73 | 5.7
Nc1nc(-c2ccc3c(c2)C(=Cc2cc(Br)c(O)c(Br)c2)C(=O)N3)cs1 | -1.57 | -0.73 | 3.93 | -4.92 | -4.26 | -6.05 | -2.41 | -6.57 | -2.56 | -3.26
NC(=O)c1cccc(Nc2nccc(Nc3cccc4[nH]ncc34)n2)c1 | -2.41 | -5.66 | 8.31 | 7.85 | 53.6 | 40.2 | 72.9 | 31 | 81.1 | 30.4
Nc1ncnc2occ(-c3ccc(NC(=O)Nc4cc(C(F)(F)F)cc(C(F)(F)F)c4)cc3)c12 | -2.28 | -1.98 | 0.18 | 7.28 | 42 | 6.5 | 14.6 | 8.44 | 44.5 | 22
Cc1nn(C)c2cc(N(C)c3ccnc(Nc4cccc(S(N)(=O)=O)c4)n3)ccc12 | 7.49 | 1.34 | 12.7 | 1.28 | 18.6 | 6.82 | 16.5 | 12.2 | 43.7 | 7.61
Fc1cccc(COc2ccc(Nc3ncnc4cc(-c5ccc[nH]5)sc34)cc2Cl)c1 | 2.62 | -2.38 | 0.3 | -6.71 | -6.16 | -1.97 | -0.94 | 5.45 | 6.22 | 1.52
CCN1CCC(CC(=O)Nc2n[nH]c3nc(-c4cccs4)c(Br)cc23)CC1 | -1.12 | 0.09 | -0.41 | -3.7 | -1.54 | -7.71 | -2.29 | -7.32 | -3.58 | -2.13
COc1ccc2cc(-c3c(-c4ccncc4)nc(-c4ccc([S+](C)[O-])cc4)n3C)ccc2c1 (stereo not given) | -0.54 | 1.75 | 0.88 | 1.69 | 1.61 | 3.89 | 5.2 | -2.82 | 8.03 | 3.58
CCn1c(-c2nonc2N)nc2cncc(C(=O)N3CC[C@H](N)C3)c21 | 3.15 | 1.56 | 1.95 | -0.29 | -0.49 | 4.99 | 5.74 | 9.5 | 10 | 5.01
COc1cccc(-n2ncc3c(N/N=C/c4cccc(F)c4)ncnc32)c1 | 0.45 | -0.32 | 2.54 | -6.37 | -5.64 | -1.03 | -0.95 | 4.81 | 2.57 | 3.17
COc1cc(C)c(NC(=O)CN(C)C)cc1Nc1nc(Nc2cccc(F)c2C(N)=O)c2cc[nH]c2n1 | 30.3 | 14.3 | 54.2 | 0.91 | -1.18 | 3.57 | 1.85 | 6.35 | -1.05 | 4.98
CN1CCC(C(=O)Nc2n[nH]c3nnc(-c4ccccc4)cc23)CC1 | 4.1 | -2.57 | 4.67 | 1.84 | 2.09 | 4.03 | 2.66 | 8.03 | 8.45 | 4.92
